CYP2C9 act: human CYP2C9 activators, primary screen, biochemical, luminescence; activation factor at 5 µM; recombinant CYP2C9, luciferin-H conversion; active compounds read high; factor 1 = untreated enzyme, 0 = blocked; AID 1024, 2008; Cytochrome P450 2C9 (Homo sapiens), P11712; 1.4% of 96,000 active;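 active = activation factor of 2 or more for CYP2C9 at a 5 µM dose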;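 also: 0 = sulfaphenazole-blocked wells and 1 = vehicle-only wells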
CYP2C9 inh: blockers of cytochrome P450 2C9 activity – biochemical, luminescence, ADME assay, primary screen. inhibition, % at 5 µM. CYP2C9 Supersomes, luciferin-H conversion. 20% of 96,000 active. P11712;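 active = blocking of liver enzyme CYP2C9 beyond about 50% at 5 µM, limit read from the data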
CYP2C19 inh: blockers of cytochrome P450 2C19 activity – biochemical, luminescence, ADME assay, primary screen; 21% of 96,000 active; inhibition, % at 5 µM; CYP2C19 Supersomes, luciferin-H EGE luminescence, 30 min; P33261; AID 778, 2007;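 active = CYP2C19 inhibition above a set limit at 5 µM in the primary screen, cut at about 50% in these data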;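 also: plate controls were negative control wells for no effect and 2.5 mM tranylcypromine positive control for full effect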
Target sequence (P33261 whole entry, looked up): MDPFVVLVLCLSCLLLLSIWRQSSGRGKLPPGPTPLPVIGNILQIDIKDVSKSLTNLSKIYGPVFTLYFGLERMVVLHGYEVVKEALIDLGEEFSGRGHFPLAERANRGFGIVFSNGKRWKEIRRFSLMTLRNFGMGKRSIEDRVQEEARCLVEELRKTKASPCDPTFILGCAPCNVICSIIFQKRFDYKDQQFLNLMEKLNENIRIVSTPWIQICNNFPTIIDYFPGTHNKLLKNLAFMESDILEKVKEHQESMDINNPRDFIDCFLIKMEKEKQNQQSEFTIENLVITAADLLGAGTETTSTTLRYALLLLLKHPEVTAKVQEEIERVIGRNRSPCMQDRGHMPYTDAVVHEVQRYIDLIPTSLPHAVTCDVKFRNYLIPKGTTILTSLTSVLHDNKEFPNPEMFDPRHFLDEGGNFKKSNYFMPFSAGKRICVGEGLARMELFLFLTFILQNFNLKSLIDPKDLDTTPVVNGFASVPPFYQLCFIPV
Pyk2 oligo antag: antagonists of Pyk2 self-association, primary screen, Q293 cells, FERM NanoBiT luminescence, HTS. Protein-tyrosine kinase 2-beta (Homo sapiens), Q14289. z-score (the deposit names both 25 µM and 10 µM). active compounds read low. 0.83% of 99,000 active;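 active = Z-score of -3 or lower, scaled per plate to the spread of control and sample wells; inactive = z-score above -3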;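 also: negative z-score means lost luminescence so less FERM oligomerization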
CYP2C19 act: human CYP2C19 activators, primary screen, biochemical, luminescence | recombinant CYP2C19, luciferin-H EGE luminescence; active compounds read high; 0 = fully inhibited enzyme, 1 = untreated enzyme | activation factor at 5 µM | 96,000 tested, under 10 active;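 active = activation factor of at least 2 at 5 µM in the primary screen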;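 also: 0 = wells with 2.5 mM tranylcypromine and 1 = vehicle-only wells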
Cav3 T inh: Cav3.2 calcium influx blockers – cell-based, Fluo-4 calcium fluorescence, FDSS, MLSMR library, primary screen; Cav3.2-expressing cells; active compounds read low; B-score at 10 µM; 4% of 100,000 active; AID 449739, 2010;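 active = single-dose well whose peak fluorescence ratio is a statistical outlier from its plate by either plate-standardised score or position-corrected B-score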
Numbers without * were called inactive; . = no result shown. Most compounds without a hit are left out; they make up all but 27% or so of the library.

SMILES | CYP2C9 act | CYP2C9 inh | CYP2C19 inh | Pyk2 oligo antag | CYP2C19 act | Cav3 T inh
COC(=O)c1ccccc1NC(=O)C1CCN(S(=O)(=O)c2cc(C)ccc2OC)CC1 | 0.1 | 88* | 86* | -1.8 | 0.1 | -2
C[N+](C)(C)CCCC(=O)c1ccc2c(c1)OCO2 | 0.9 | 7 | 9 | 0.3 | 0.9 | .
CCOC(=O)c1ccc(NC(=O)CCc2nc(-c3ccccc3Cl)no2)cc1 | 0 | 96* | 25 | -0.64 | 0.8 | -3.8*
O=C1c2cccc3c(N4CCCCC4)ccc(c23)C(=O)N1c1ccccn1 | 0.7 | 34 | 49 | 0.09 | 0.5 | -6.9*
COc1cc(C)nc(N(Cc2ccccc2)S(=O)(=O)c2ccccc2)n1 | 0.3 | 74* | 83* | -1.6 | 0.2 | -3.1
O=C(O)c1ccc(COc2ccccc2Cl)cc1 | 0.8 | 19 | 25 | 1.4 | 0.8 | -0.034
C=CCn1c(O)c(N=NC(=O)c2ccc3c(c2)OCO3)c2ccccc21 | 1 | -4 | 2 | -0.74 | 1 | 0.39
COc1cccc(C(c2nnnn2Cc2ccco2)N2CCN(c3cccc(C)c3C)CC2)c1OC (stereo unspecified) | 0.3 | 70* | 56* | -3.9* | 0.4 | -6.9*
CC(=O)N1CCCc2ccccc21 | 0.6 | 37 | 10 | -0.16 | 0.9 | 0.78
CCOc1cccc(NC(=O)Cc2cccs2)c1 | 0.4 | 58* | 86* | -0.03 | 0.1 | -0.26
CC(C)Nc1nc(SCC(N)=O)nc(N2CCOCC2)n1 | 0.9 | 10 | -4 | 0.39 | 1 | 0.53
O=C(NNC(=O)c1ccccc1Br)c1ccc(SCC2CCCO2)c([N+](=O)[O-])c1 (stereo unspecified) | 0.4 | 62* | 8 | -0.6 | 0.9 | 0.9
CC(=O)CSc1nc2ccccc2o1 | . | . | . | -0.76 | . | -0.1
Cc1ccc(S(=O)(=O)N2CCN(C(=O)C3=COCCO3)CC2)cc1C | 1 | 3 | 97* | 0.08 | 0 | 1.2
Cn1nc([N+](=O)[O-])c2c(-c3nc4ccccc4s3)c(N)n(C3CCCCC3)c2c1=O | 0.7 | 29 | -8 | 0.38 | 1.1 | -0.085
CCOC(=O)c1ccc(NC(=O)CCc2nc(-c3ccccc3)no2)cc1 | 0.5 | 50* | 6 | -0.23 | 0.9 | -2.5
COC(=O)c1cc(-c2cccc(OC)c2)n[nH]1 | 1 | 4 | 70* | -0.64 | 0.3 | 0.35
Cc1ccc2c(c1)N(CCC(=O)NCc1cccnc1)C(=O)CO2 | 0.8 | 20 | 44 | -0.24 | 0.6 | 0.63
O=S(=O)(Nc1cccc(-c2cn3cccnc3n2)c1)c1ccc(-c2ccccc2)cc1 | 0 | 100* | 81* | -0.93 | 0.2 | .
Cn1c(=O)c2c(nc(SCC(=O)NCc3ccc4c(c3)OCO4)n2Cc2ccc(Cl)cc2)n(C)c1=O | . | . | . | 0.19 | . | -2.7
Cc1ccc(NC(=O)c2cc(-c3ccc(C)o3)nc3ccccc23)cc1 | 0.7 | 28 | 4 | 0.06 | 1 | -0.91
CCn1c(=O)cc(SCC(=O)N2CCN(Cc3ccc4c(c3)OCO4)CC2)c2ccccc21 | 0.6 | 41 | 41 | -0.64 | 0.6 | -1
CCOC(=O)c1sc(-c2ccc(F)cc2)cc1N | 0.2 | 83* | 90* | 0.1 | 0.1 | 1.4
CCS(=O)(=O)Nc1ccc(C(=O)CC2(O)C(=O)Nc3ccc(Br)cc32)cc1 (stereo unspecified) | 0.8 | 21 | -1 | 0.96 | 1 | -0.48
CC(=O)C1=C(N2CCCCC2)CCC1=O | 1.1 | -12 | 3 | -0.64 | 1 | -0.58
SMILES | CYP2C9 act | CYP2C9 inh | CYP2C19 inh | Pyk2 oligo antag | CYP2C19 act | Cav3 T inh
O=c1c2[nH]c3ccc(F)cc3c2ncn1CCCn1ccnc1 | 0.2 | 80* | 64* | -0.11 | 0.4 | 1.5
Cc1ccc(NS(=O)(=O)c2cc(C(=O)N3CCOCC3)ccc2C)cc1 | 1 | 4 | -2 | -0.81 | 1 | -0.5
O=C(CN1C(=O)c2ccccc2C1=O)Nc1cccc2cccnc12 | 1 | -3 | -13 | . | 1.1 | -11*
Cc1ccc(S(=O)(=O)N/N=C\c2cc([N+](=O)[O-])ccc2Cl)cc1 | 0.6 | 37 | 62* | -0.07 | 0.4 | -0.072
CC(Sc1cccc(C(F)(F)F)c1)C(=O)NC(N)=O (stereo unspecified) | 2.4* | -142 | -5 | 1.7 | 1.1 | 0.34
CCOC(=O)c1ccc(CSc2nnc(C)n2N)o1 | 0.8 | 20 | -22 | 1.2 | 1.2 | -0.081
CCCN(CCC)S(=O)(=O)c1ccc(C(=O)N2CCOCC2)cc1 | 1 | 4 | 5 | 0.38 | 0.9 | 0.32
COc1cc(-c2nnc3sc(C4CCCCC4)nn23)cc(OC)c1OC | 0.2 | 77* | 75* | -1.2 | 0.3 | -0.65
CCn1c(SCCC#N)nnc1-c1ccncc1 | 1 | 2 | 44 | 0.26 | 0.6 | 0.41
CCOC(=O)c1c(N)sc(C(=O)N2CCOCC2)c1C | . | . | . | 0.45 | . | 0.63
CCOC(=O)c1[nH]c(C)c(/C(O)=C2\C(=O)C(=O)N(CCN(C)C)C2c2ccco2)c1C (stereo unspecified) | 1 | 3 | -8 | -0.88 | 1.1 | -1.2
COc1cc2nc(=S)n3[nH]c(CCn4c(C)nc5ccccc54)nc3c2cc1OC | 1 | 4 | 0 | 0.58 | 1 | 3.3*
CCC(=O)OCc1c(C(F)(F)F)nn(C)c1Sc1ccc(Cl)cc1 | 0.4 | 60* | 75* | -0.18 | 0.2 | -3
CCCCN1c2cc(C)c(O)cc2C(C(=O)OCC)C1C (stereo unspecified) | 0.5 | 50 | 59* | . | 0.4 | 1
O=C([C@H](Cc1ccccc1)NS(=O)(=O)c1ccc(Cl)cc1)N1CC[C@@]2(O)CCCC[C@H]2C1 | 0.6 | 35 | 40 | -1.4 | 0.6 | -3.3*
COC(=O)C[C@H]1c2cc(C(F)(F)F)ccc2S(=O)(=O)N1Cc1ccccc1 | . | . | . | . | . | -0.78
CN(C)C(=C(C#N)C#N)N1CCN(c2ccc(Cl)c(Cl)c2)CC1 | 0.4 | 64* | 56* | -0.52 | 0.4 | -0.52
Nc1ncnc2nc(SCc3ccc(Cl)cc3Cl)[nH]c12 | 0.4 | 59* | 67* | 0.24 | 0.3 | .
Cc1ccc(CNC(=O)C23CN(Cc4ccccc4)CC2C(c2ccc([N+](=O)[O-])cc2)=NO3)o1 (stereo unspecified) | 0.5 | 54* | 35 | . | 0.7 | -1.4
COC(=O)CCN(c1ccccc1)S(=O)(=O)c1ccc(OC)cc1 | 1 | -4 | 49 | -0.79 | 0.5 | 0.48
COc1cccc(NC(=O)NCCCN2CCN(c3ccc(F)cc3)CC2)c1 | 0.8 | 21 | 11 | 0.43 | 0.9 | -0.68

Screening results from PubChem BioAssay.
